Among the data in the supplement of paper PMC6555819 are PBM binding z-score values, retold here.

The test system of the assay is PPARa:RXRa (NR concentration 270 nM, RXRa partner concentration 90 nM). The experiment in a line: PBM binding z-score (relative to random genomic background probes); higher = stronger binding; sequences stand for … in GC…GCGATTGACAGCGTAGAATGAAGG
As to the method: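 Protein-binding microarray (Agilent 4x180K custom design, double-stranded 60-nt probes: 5' GC cap, 34-nt variable region, 24-nt constant primer region; full probe sequence given). Purified or IVT nuclear receptor:RXRα heterodimers (3:1 NR:RXRα, mostly 270:90 nM) or homodimers were incubated for 1 h in PBS with 2% milk and no ligand, then detected with Alexa488 antibodies. Fluorescence from o1-orientation probes (~5 replicates averaged) was converted to z-scores against 500 random hg19 background probes. Variable regions are seed direct-repeat (DR0–DR5) sites, all their single-nucleotide variants and half-site ablations.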
CGTTCAAGGTCAAAGGTCAGTGAAGAGATGACGG yielded a PBM binding z-score of 7.05. In the case of CGTCTAAGGTCATAGGAGGTCAGTGAAGACAGAT, the PBM binding z-score was determined as 6.24. With TAGCCGAGGTCATTCAGGGGCCAGTATAGAAAGC, the PBM binding z-score worked out at 6.23. ACTTACGGGTCAACGAGGTCATAGCACGCGTATA displayed a PBM binding z-score of 6.12. Next, TCGCCTAGGTCATGGGCCAGTATACCACGCGAAC: 4.13; CCTACTGGGCCAAAGGTGATTGATTCCAATGCTC: 4.5; AGTCAAAGTTGAGGACGAGGTAACGTAAAGCACG: 0.937.

Take AAAACAGGGTCATCGTAGGCCAGAGTACGCACAG: the PBM binding z-score amounted to 6.26.

As to TAGCCTAGGTCACATCGGGCCAGTATACGCTATA, the PBM binding z-score was 3.16. As for ACTTACGGGTCTACGAGGTTATAGCACGCGTATA, the PBM binding z-score is 1.2. The sequence ATATGTAGGTTACATCCGGGTCATCCAGGCTATG registered a PBM binding z-score of 4.41. In the case of CAAACAAGGTCAAAGGTCAAAGTCGAGCCAACCA, the PBM binding z-score came to 7.41. Next, CAAACTAGTTCAAGAGGTCAAAGTCCGCTTCCCG: 5.38; CCTACTGGGCCAAAAAGGTCATTGATGCCGATAA: 4.51. Sequence CGAACTAGGTCAAGGCCAGTGAATCTCCGCACGC came in with a PBM binding z-score of 5.04. GCATATAGGTAATACAAGGTCAAAGTCCGATTGT displayed a PBM binding z-score of 4.21. In turn, CCGAGGAGGTTACGAGGGGGCATTCAGTGCGAAT came in with a PBM binding z-score of 4.29. On to AATACAGGGTCATCTTAGGCCAGAGTACGCACAG, for which the PBM binding z-score was determined as 6.06. Next, ATATGTAGGTTATCGGGTCATACAGTTTGCGCAT: 5.09.

Sequence AATACAGGGTGACTAGGCCAGAGTAGGTACGAAT yielded a PBM binding z-score of 1.7. As for CTACCAAGGTCAACAAGGTCGTTGATTACTATTC, the figure is 6.16; as for AACGAAAGGTCGAAGGTGAGTATACCCACCCGAA, 4.89; as for CCTAGTTGGTCAAGGTCACATACGCTATAGGTAC, 4. Take CGAACTAGGTCTAAGGACAGTGAAAGGCGACGTA: the PBM binding z-score came to 0.792.

The sequence CCGACGGGGGCAAAGGTTACCATACTCAGTACGA returned a PBM binding z-score of 6.41.

AGAATGAGGTCACCAAAGATCAGGGAAACGCTTG had a PBM binding z-score of 6.33.

The sequence GCTGCTAGGTCAACTGATGGTCAACTAAAGCTCG yielded a PBM binding z-score of 3.72. In the case of ATCTCTAGGTTAAGATAGTTCAGTGAATGCAAAT, the PBM binding z-score worked out at 1.77.

In the case of TGTCAATGTTCAAAGGTAACGTAAGTATCCACAC, the PBM binding z-score stood at 1.3. The sequence CGTCCAAGGTCAAGGTCAATGAAAGAGACTCGAA returned a PBM binding z-score of 6. Sequence GGAACGAGGTCATTCGAGTTGATAGCATGGCGAT returned a PBM binding z-score of 5.98. On to GCTTACAGGTCAAAGGTTATAGCATGAATAGAAT, for which the PBM binding z-score was 7.1. TCTCGGAGGACACTAAAGGTCAGAGCTCGACATC had a PBM binding z-score of 3.42. For CAAAATAGGTCAAAGGTCAAAGTCGAGCCAACCA, the PBM binding z-score came out at 7.93. Take AATAAAGGGTCATCGTAGGCCAGAGTACGCACAG: the PBM binding z-score came to 5.96.

In the case of CCTACTGGGTCACGAAAGGTCATTGATTCAGTGA, the PBM binding z-score turned out to be 6.44. Next, AATACAGGGTCATCGTAGGTCAGAGTACGCACAG: 6.23; ATCGAAAGGTCGTGAGGTAAGTATACAGAAAGGC: 5.23; CAAACTAGGTCACAAAAGGTCAAAGTCGAATGAC: 6.35.

TAGCCTAGGTCATGCGGGCCAATATAGTGTCGGC showed a PBM binding z-score of 3.53.
